# This is a sample that favours compounds with a hit; in the whole collection about 11% have one here.
# Pf growth 48h – inhibits P. falciparum growth in the first generation, 48 h. P. falciparum luciferase growth in erythrocytes, 48 h. Potency, µM (titrated, usually from 28.7 µM), for inactives: at the top dose activity change, negative = inhibition, most hits filed as inhibitors. hit rate 5.9% among 310,000; also: % is scaled to controls: 0 for no effect and ±100 for the full control effect
#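 Read-out is firefly luciferase luminescence from an integrated reporter in P. falciparum, so falling signal marks reduced parasite growth. Infected erythrocytes were at 2% hematocrit and 0.1% parasitemia (final) in Albumax-supplemented RPMI 1640.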
# NS1 function inh – blocks influenza NS1 protein function; Potency, µM (series often up to 46.1 µM), inactives show at the highest dose activity, positive = more growth; AID 2326; hit rate 0.4% among 270,000; calls by dose curve; also: actives are rising curves; nearly all actives have a fitted effect of over 50% in size
#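 S. cerevisiae expressing influenza A NS1, grown in glucose, washed, then diluted 1:100 into pH 6.0 -URA galactose medium with 23 nl compound. Growth recovery read as OD600; NS1-free strain serves as control.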
# Sm TGR inh – blocks Schistosoma mansoni thioredoxin glutathione reductase. Potency, µM (top dose mostly 114 µM), without a hit: at the highest dose activity change, negative = inhibition, actives largely listed as inhibitors. AID 485364. purified TGR, DTNB reduction, TNB absorbance 405 nm. hit rate 3% among 360,000. Q962Y6; also: % is scaled to controls: 0 for no effect and ±100 for the full control effect; nearly all actives have a fitted effect of over 60% in size
#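 First, TGR (20 nM dispensed) and NADPH were mixed with compound. Second, a 15 min room-temperature incubation followed. Third, further NADPH and then DTNB were added to start the reaction. Finally, TNB absorbance was monitored kinetically.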
# AMA1 RON2 block – AMA1-RON2 (P. falciparum) interaction inhibition; AlphaScreen AMA1-biotinylated RON2 peptide binding; Potency, µM (doses to about 58.2 µM), inactives show at the top dose activity change, negative = inhibition, usual class: inhibitors; hit rate 0.2% among 360,000;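 also: 0% = vehicle wells and -100% = peptide control; nearly all actives have a fitted effect of over 45% in size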
#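 AMA1 (3D7) with his tag at 25 nM final met compounds first, then biotinylated RON2 peptide at 25 nM; detection used donor plus acceptor beads, 10 µg/mL apiece, read by AlphaScreen after 30 min at room temperature.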
# Pf growth 96h – P. falciparum growth inhibition at 96 hour, primary screen for plastid delayed-death inhibitors. P. falciparum luciferase reporter growth, 96 h. Potency, µM (top dose mostly 28.7 µM), without a hit: top-dose activity change, negative = inhibition, hits mostly inhibitors. hit rate 6.9% among 320,000; also: % is scaled to controls: 0 for no effect and ±100 for the full control effect
#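 96 h incubation, 37 C, 5% CO2, of luciferase-reporter P. falciparum-infected RBCs (2% hematocrit, 0.05% parasitemia final) with test compounds; endpoint luminescence.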
# An asterisk follows results filed as active; ? = inconclusive; nt = no result given; ! = not active in a repeat; [ ] = another dose, or the depositor's remark. Unless noted, calls follow the shape of the dose curve; as a rule, active = well fitted curve in the direction sought with a large enough effect; inconclusive = small, poorly fitted or top-dose-only effect, or another doubt; inactive = no such curve, though single readings can be large; an effect the other way counts as inactive or inconclusive. Potency is read from the fitted curve at half-maximal effect.
SMILES,Pf growth 48h,NS1 function inh,Sm TGR inh,AMA1 RON2 block,Pf growth 96h
CCC(C)Sc1cc(C(F)(F)F)c(C(=O)Nc2ccc(Cl)cc2)cn1 (stereo not given),?,3%,10%,5%,?
NS(=O)(=O)c1ccc(CCNC(=O)C2CCN(S(=O)(=O)c3cccc4cccnc34)CC2)cc1,1%,-3%,-21%,1%,1%
C/C=C/C(=O)OCC(=O)Nc1ccc(C)c(S(=O)(=O)N(C)C)c1,14%,nt,45µM*,-3%,1%
O=C(Nc1cccnc1)c1cnn2c(C(F)F)cc(C3CC3)nc12,8%,-41%,8%,-5%,nt
COc1ccc(-c2c3c(=O)n(C)c(=O)n(C)c3cn2-c2ccc(O)cc2)cc1,28%,-8%,45µM*,-1%,10%
COc1ccc(CCNC(=O)c2cc(C(=O)c3cc(Cl)ccc3O)cn(CCc3ccc(OC)cc3)c2=O)cc1,1.7µM*,1%,?,10%,0.52µM*
CCCCN(C(=O)c1ccc2c(c1)S(=O)(=O)N=C1CCCCCN12)c1c(N)n(CC(C)C)c(=O)[nH]c1=O,nt,nt,nt,0%,nt
O=C(CCn1c(=O)oc2ccccc21)N(Cc1ccccc1)c1ccccc1,-8%,-5%,-10%,0%,-9%
CC1CCCN(c2cc(N(C)CCO)c([N+](=O)[O-])c3nonc23)C1 (stereo not given),-1%,nt,3%,-14%,?
COc1ccccc1NS(=O)(=O)c1cc(NC(=O)c2cccs2)ccc1N1CCOCC1,9.3µM*,-49%,10%,12%,?
CCCC(=O)Nc1cc(OC)c(NC(=S)Nc2ccc(CC)cc2)cc1OC,nt,nt,nt,12%,nt
COc1ccc(NC(=O)C2CCC(CNS(=O)(=O)c3csc(C(N)=O)c3)CC2)cc1 (stereo not given),nt,nt,-8%,nt,nt
CC1(C(=O)NCc2ccccc2)Oc2ccccc2NC1=O (stereo not given),9%,4%,3%,0%,nt
Cc1ccc(-c2nc(CS(=O)CC(=O)NC3CC3)c(C)o2)cc1 (stereo not given),7%,29%,?,-2%,?
CCC(C)[C@H](NC(=O)[C@@H]1CSC2c3ccccc3C(=O)N21)C(=O)NC1CCCC1 (stereo not given in full),?,15%,-12%,-6%,?
CC(=O)Nc1nonc1-c1nnc(SCC(=O)Nc2ccc(C)c(Cl)c2)n1-c1ccccc1,nt,nt,12%,nt,nt
CN(C)C(=O)c1ccc(-n2cccn2)nc1,10µM*,nt,-1%,7%,2%
O=C(NC12CC3CC(CC(C3)C1)C2)OCCNC1CCCCC1,?,0%,11%,-6%,10µM*
Cc1ccccc1N1CCN(C(=S)c2ccc(-c3ccc([N+](=O)[O-])cc3)o2)CC1,0%,-2%,-3%,?,0%
Fc1ccc(Nc2ccnc(Nc3ccc(F)cc3)n2)cc1,2.3µM*,-50%,3%,-1%,?
Cc1ccc(S(=O)(=O)c2cnc(SCC(=O)Nc3cc(C)cc(C)c3)nc2N)cc1,nt,nt,-10%,nt,nt
Cc1ccccc1N1CCN(C(=S)c2ccc(-c3cccc([N+](=O)[O-])c3)o2)CC1,10µM*,nt,-7%,-29%,?
O=C(CCn1c(=O)oc2ccccc21)N1CCN(C(c2ccccc2)c2ccccc2)CC1,5.9µM*,-45%,-1%,-7%,31%
CCN1C(=O)[C@H]2[C@@H](c3ccc(-c4ccc(C(C)=O)cc4)c(OC)c3)N3CCCC[C@@]3(C(=O)OC)[C@H]2C1=O,nt,nt,nt,-1%,nt
c1ccc2c(Cn3ccnc3)c[nH]c2c1,7%,3%,-4%,-2%,?
SMILES,Pf growth 48h,NS1 function inh,Sm TGR inh,AMA1 RON2 block,Pf growth 96h
Cc1ccc2c(c1C)NC(=O)C21N2CCCC2C(C(=O)c2ccc3ccccc3c2)C12C(=O)Nc1ccccc12 (stereo not given),9.3µM*,22%,6%,-13%,9.3µM*
COc1ccc(C(=O)C(OC(=O)CNC(=O)c2ccco2)c2ccccc2)cc1 (stereo not given),49%,-41%,18µM*,-3%,-18%
Cc1ccc(N2CCN(C(=S)c3ccc(-c4cccc([N+](=O)[O-])c4)o3)CC2)cc1,-5%,-3%,-1%,-17%,-19%
CCOc1ccc2nc3cc(NCc4ccc(OC)cc4)ccc3c(N)c2c1,2.3µM*,2%,-5%,0%,2.6µM*
COCCN1Cc2cccc(C(=O)Nc3cccc(-c4nc5ccccc5[nH]4)c3)c2C1=O,1.9µM*,5%,9%,-9%,?
CCOC(=O)C1CCN(CC(=O)Nc2c(C(=O)OC)[nH]c3cccc(Cl)c23)CC1,-18%,-13%,-6%,6%,-3%
O=C(O)c1ccccc1N/N=C/C1=C(N2CCOCC2)C(=C\c2ccccc2)/CC1,10µM*,4%,16µM*,-13%,?
CC(=O)c1c(C)[nH]c(C(=O)OCC(=O)Nc2ccc(Cl)c(S(=O)(=O)N(C)C)c2)c1C,1.2µM*,-12%,-9%,-5%,6.6µM*
CC1CCCN(C(=O)C(=O)c2cn(CC(=O)N3CCCCCC3)c3ccccc23)C1 (stereo not given),?,24%,-11%,0%,12µM*
CCOC(=O)C1CCCN(C(=O)CN2C(=O)C(CC)Oc3ccc(C)cc32)C1 (stereo not given),-12%,-3%,-19%,3%,13µM*
Cc1ccc(C2C(/C=C3/SC(=S)NC3=O)=C(c3cccs3)Oc3ccccc32)cc1 (stereo not given),nt,12%,-21%,-5%,9.3µM*
O=C(C1=C[C@H](c2ccccc2)C[C@H](OCCCCO)O1)N1CCN(Cc2ccccc2)CC1,?,-6%,0%,-4%,?
COc1ccc(CNc2oc(/C=C/c3cc(OC)c(OC)c(OC)c3)nc2C#N)cc1,nt,nt,4%,nt,nt
Cc1cc(C)nc(N2CCC(C(=O)Nc3ccc4c(c3)CCC4)CC2)n1,16%,0%,3%,-3%,12µM*
Cc1ccccc1S(=O)(=O)Nc1nc2ccccc2nc1Cl,30%,nt,-2%,4%,-5%
CN1C(=O)Cc2cc(S(=O)(=O)NCc3ccc(Cl)cc3)ccc21,nt,nt,13%,nt,nt
CCC(=O)N1c2ccccc2C(N(C(C)=O)c2ccccc2)CC1C (stereo not given),-28%,3%,10µM*,-3%,?
CC(C)[C@H](NC(=O)c1ccccc1Cl)C(=O)Nc1nc(-c2ccccn2)cs1,9.3µM*,-38%,5%,30%,?
CC1(C)Cc2c(c(N3CCOCC3)nc3snc(NC(=O)c4ccccc4)c23)CO1,nt,-6%,-8%,30%,8.3µM*
CCn1nnc(NC(=O)c2ccc(-c3ccc(Cl)cc3)o2)n1,1%,0%,22µM*,7%,-9%

# Screening data as filed in PubChem.
